Laboratory results as given in publication PMC7862700, “An all-to-all approach to the identification of sequence-specific readers for epigenetic DNA modifications on cytosine”.

Columns and labels:
Assay in all cases: DAPPL (digital affinity profiling via proximity ligation, sequencing); 10 mM Tris-HCl pH 7.5, 50 mM NaCl, 1 mM DTT, 4% glycerol, room temperature, 30 min; GST-TFs on glutathione beads, 16-mer random dsDNA library, 0.1% formaldehyde crosslink after washing; high values mean tight binding
FEV = target: T1, FEV (Homo sapiens, UniProt Q99581 1-238); conditions: protein: recombinant; tags: N-terminal GST; dsDNA, one strand shown
T1 sequence: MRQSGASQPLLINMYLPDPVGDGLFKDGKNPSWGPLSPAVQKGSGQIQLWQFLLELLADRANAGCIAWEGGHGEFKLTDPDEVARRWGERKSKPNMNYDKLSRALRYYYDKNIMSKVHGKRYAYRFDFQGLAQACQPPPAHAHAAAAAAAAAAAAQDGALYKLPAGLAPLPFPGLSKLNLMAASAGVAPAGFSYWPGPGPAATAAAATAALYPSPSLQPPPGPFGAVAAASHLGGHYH
Procedure, shortened: (§1)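 A tag-only sample was pooled with DNA-barcoded human transcription factors that had been expressed in yeast as GST fusions and captured on glutathione beads. The pools were incubated for 30 min at room temperature with 200 nmole of a random double-stranded 16-mer DNA library in Tris/NaCl/DTT/glycerol buffer, then washed, crosslinked with 0.1% formaldehyde, proximity-ligated (BsaI/T4 ligase, 1 h, 37 °C), PCR-amplified and sequenced on an Illumina NextSeq500. Binding signal is each hexamer's read frequency for a factor divided by its frequency for the tag-only sample.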

ETV5 = ETV5 (Homo sapiens, UniProt P41161 1-510); conditions: protein: recombinant; tags: N-terminal GST; dsDNA, one strand shown
Procedure, shortened: as §1

HSF1 = HSF1 (Homo sapiens, UniProt Q00613 1-529); conditions: protein: recombinant; tags: N-terminal GST; chain copies: 3; dsDNA, one strand shown
Procedure, shortened: as §1

SPIC = target: T2, SPIC (Homo sapiens, UniProt Q8N5J4 1-248); conditions: protein: recombinant; tags: N-terminal GST; dsDNA, one strand shown
T2 sequence: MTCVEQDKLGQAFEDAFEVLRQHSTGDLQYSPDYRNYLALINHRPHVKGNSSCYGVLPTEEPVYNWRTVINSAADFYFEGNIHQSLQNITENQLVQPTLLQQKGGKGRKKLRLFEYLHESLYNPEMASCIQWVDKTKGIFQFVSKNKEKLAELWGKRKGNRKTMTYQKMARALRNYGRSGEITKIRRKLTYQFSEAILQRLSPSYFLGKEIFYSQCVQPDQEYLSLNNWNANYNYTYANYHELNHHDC
Procedure, shortened: as §1

ELF4 = ELF4 (Homo sapiens, UniProt Q99607 1-663); conditions: protein: recombinant; tags: N-terminal GST; dsDNA, one strand shown
Procedure, shortened: as §1

ELK4 = target: T3, ELK4 (Homo sapiens, UniProt P28324-2 1-405); conditions: protein: recombinant; tags: N-terminal GST; dsDNA, one strand shown
T3 sequence: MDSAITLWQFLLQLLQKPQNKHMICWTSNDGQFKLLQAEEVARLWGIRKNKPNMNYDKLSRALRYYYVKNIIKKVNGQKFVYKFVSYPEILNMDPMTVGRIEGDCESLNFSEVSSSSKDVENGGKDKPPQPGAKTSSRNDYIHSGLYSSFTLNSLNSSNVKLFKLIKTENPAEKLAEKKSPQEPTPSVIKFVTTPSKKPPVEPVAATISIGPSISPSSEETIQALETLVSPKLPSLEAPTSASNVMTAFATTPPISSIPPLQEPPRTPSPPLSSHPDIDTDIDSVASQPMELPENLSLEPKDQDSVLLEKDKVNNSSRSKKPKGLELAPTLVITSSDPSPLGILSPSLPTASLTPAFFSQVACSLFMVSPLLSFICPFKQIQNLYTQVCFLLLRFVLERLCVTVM
Procedure, shortened: as §1

ETV2 = target: T4, ETV2 (Homo sapiens, UniProt O00321 1-342); conditions: protein: recombinant; tags: N-terminal GST; dsDNA, one strand shown
T4 sequence: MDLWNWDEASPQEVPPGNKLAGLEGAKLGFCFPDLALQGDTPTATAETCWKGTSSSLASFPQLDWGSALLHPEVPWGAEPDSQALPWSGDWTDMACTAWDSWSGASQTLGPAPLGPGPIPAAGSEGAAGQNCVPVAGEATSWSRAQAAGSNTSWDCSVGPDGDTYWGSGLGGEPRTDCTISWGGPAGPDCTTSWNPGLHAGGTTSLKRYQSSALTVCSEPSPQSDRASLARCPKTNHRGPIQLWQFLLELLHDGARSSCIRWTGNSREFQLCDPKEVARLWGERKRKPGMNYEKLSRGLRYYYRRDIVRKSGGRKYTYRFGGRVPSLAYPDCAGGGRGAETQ
Procedure, shortened: as §1

ELF3 = target: T5, ELF3 (Homo sapiens, UniProt P78545 1-371); conditions: protein: recombinant; tags: N-terminal GST; dsDNA, one strand shown
T5 sequence: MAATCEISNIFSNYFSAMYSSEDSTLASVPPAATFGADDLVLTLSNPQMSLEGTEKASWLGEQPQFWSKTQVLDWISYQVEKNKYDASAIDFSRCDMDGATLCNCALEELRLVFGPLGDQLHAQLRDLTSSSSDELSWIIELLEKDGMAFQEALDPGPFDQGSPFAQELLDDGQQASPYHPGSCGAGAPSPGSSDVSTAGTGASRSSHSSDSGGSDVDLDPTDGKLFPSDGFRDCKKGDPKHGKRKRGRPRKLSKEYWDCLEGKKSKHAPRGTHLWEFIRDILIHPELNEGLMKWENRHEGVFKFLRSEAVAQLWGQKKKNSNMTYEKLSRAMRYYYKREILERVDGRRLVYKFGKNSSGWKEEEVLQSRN
Procedure, shortened: as §1

CRX = CRX (Homo sapiens, UniProt O43186 1-299); conditions: protein: recombinant; tags: N-terminal GST; dsDNA, one strand shown
Procedure, shortened: as §1

Chain of HSF1 (Q00613 whole entry): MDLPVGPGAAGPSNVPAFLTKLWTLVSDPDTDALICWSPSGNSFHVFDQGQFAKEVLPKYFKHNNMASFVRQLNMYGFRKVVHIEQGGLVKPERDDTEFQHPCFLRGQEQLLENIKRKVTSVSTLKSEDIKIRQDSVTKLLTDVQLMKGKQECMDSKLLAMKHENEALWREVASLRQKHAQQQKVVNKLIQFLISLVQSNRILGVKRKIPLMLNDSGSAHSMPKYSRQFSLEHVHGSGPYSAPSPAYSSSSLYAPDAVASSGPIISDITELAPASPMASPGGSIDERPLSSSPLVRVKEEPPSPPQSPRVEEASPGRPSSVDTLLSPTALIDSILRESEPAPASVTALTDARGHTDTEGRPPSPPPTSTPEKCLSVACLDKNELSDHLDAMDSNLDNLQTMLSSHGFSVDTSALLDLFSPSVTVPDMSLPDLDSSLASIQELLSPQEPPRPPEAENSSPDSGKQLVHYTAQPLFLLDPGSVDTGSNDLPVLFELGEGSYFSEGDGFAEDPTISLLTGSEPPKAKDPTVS
Chain of CRX (O43186 whole entry): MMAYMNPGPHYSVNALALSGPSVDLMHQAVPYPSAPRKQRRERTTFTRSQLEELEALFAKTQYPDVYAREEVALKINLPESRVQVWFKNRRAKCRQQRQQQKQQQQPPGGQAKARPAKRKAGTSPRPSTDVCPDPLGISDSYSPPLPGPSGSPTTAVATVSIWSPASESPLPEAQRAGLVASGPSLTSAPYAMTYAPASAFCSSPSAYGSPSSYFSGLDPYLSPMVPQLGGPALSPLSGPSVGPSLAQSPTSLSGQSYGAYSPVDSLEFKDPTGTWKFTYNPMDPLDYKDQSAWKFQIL
Chain of ELF4 (Q99607 whole entry): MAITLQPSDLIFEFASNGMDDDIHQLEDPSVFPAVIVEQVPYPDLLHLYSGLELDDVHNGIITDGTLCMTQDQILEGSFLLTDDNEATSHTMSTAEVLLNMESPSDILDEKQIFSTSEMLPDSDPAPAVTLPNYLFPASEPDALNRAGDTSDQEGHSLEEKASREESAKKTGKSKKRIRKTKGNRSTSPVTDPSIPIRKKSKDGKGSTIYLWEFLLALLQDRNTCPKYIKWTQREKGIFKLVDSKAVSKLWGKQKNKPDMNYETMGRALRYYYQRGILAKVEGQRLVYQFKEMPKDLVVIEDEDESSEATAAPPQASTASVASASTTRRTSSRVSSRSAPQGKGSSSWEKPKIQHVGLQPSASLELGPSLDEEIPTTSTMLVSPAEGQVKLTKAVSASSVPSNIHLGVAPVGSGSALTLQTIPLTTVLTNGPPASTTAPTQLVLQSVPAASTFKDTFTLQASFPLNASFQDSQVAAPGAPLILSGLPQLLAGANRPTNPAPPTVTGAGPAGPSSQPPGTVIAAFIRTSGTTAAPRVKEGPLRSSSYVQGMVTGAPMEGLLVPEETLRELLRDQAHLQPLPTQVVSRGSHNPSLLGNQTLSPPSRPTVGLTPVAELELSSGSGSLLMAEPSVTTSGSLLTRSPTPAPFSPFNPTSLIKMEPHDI
Chain of ETV5 (P41161 whole entry): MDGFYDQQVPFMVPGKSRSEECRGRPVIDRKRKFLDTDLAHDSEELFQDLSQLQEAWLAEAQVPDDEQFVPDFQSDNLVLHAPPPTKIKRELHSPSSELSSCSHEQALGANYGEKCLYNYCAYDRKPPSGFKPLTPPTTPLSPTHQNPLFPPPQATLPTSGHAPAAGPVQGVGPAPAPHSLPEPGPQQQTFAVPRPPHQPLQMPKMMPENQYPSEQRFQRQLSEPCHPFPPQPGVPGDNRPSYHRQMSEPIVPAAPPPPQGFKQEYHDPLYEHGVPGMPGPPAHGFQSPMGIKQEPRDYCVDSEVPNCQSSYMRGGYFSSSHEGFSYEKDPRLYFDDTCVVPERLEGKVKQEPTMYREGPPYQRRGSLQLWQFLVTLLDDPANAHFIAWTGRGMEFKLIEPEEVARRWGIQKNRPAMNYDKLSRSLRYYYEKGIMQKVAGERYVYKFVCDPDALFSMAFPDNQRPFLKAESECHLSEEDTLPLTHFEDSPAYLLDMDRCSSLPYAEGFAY

CCCTGG was tested, and the binding signal (FEV) was 1.08 fold enrichment (6-mer frequency, TF over GST control), the binding signal (ETV5) was 1.09 fold enrichment (6-mer frequency, TF over GST control) and the binding signal (HSF1) was 1.11 fold enrichment (6-mer frequency, TF over GST control). The binding signal (SPIC) was 1.25 fold enrichment (6-mer frequency, TF over GST control), the binding signal (ELF4) was 1.14 fold enrichment (6-mer frequency, TF over GST control) and the binding signal (ELK4) was 1.21 fold enrichment (6-mer frequency, TF over GST control). For the same sequence, the binding signal (ETV2) was 1.04 fold enrichment (6-mer frequency, TF over GST control), the binding signal (ELF3) was 1 fold enrichment (6-mer frequency, TF over GST control) and the binding signal (CRX) was 1.06 fold enrichment (6-mer frequency, TF over GST control).
